# PubChem BioAssay (NCATS)
# Inconclusive results are not listed. A call without a number means that no potency is given here. A structure can be active in one record and inactive in another. Values without a mark were called inactive. Calls of active or inactive are those of the source. The call rests on the fitted dose curve; in most records, active means well fitted curve in the direction sought with a large enough effect; inconclusive means small, poorly fitted or top-dose-only effect, or another doubt; inactive means no such curve, though single readings can be large; an effect the other way counts as inactive or inconclusive.
# Columns and labels:
# [1] = Viability qHTS for spleen associated tyrosine kinase inhibitor (SYKi) naive MV4-11 cells (AID 1963823); conditions: MV4-11 AML viability, CellTiter-Glo luminescence, 72 h; series mostly up to 45 µM; further: nearly all actives have a fitted effect of over 40% in size; further: potency means the concentration at half of the fitted maximal effect
# Summary of the method: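 Read-out: CellTiter-Glo luminescence. Exposure: 72 hr, 37 C, 5% CO2, 95% humidity. Cells: MV4-11 without SYK inhibitor history, 500/well, qHTS format.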
# [2] = Viability qHTS for spleen associated tyrosine kinase inhibitor (SYKi) drug resistant MV4-11 cells (AID 1963824); conditions: SYKi-resistant MV4-11 viability, CellTiter-Glo, 72 h; series mostly up to 45 µM; further: nearly all actives have a fitted effect of over 35% in size
# Summary of the method: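 SYK-inhibitor-resistant MV4-11 AML cells were seeded at 500 per well onto compound and cultured 72 hours (37 °C, 5% CO2). CellTiter-Glo was then added, and after 10 min at room temperature, luminescence gave viability.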
# [3] = Cellular viability qHTS for adrenocortical cancer (ACC) cell line SW-13 (AID 1963989); conditions: SW-13 ACC cells viability, CellTiter-Glo, 48 h; activity (max response): active compounds read low;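 further: cells grown in serum-free medium with ITS supplement; nearly all actives have a fitted effect of over 65% in size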
# Summary of the method: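 IC50 and maximal-response values come from four-parameter logistic fits of titration data. SW-13 cells in serum-free medium received compounds (up to 46 uM final) for 48 h before CellTiter-Glo luminescence.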
# [4] = Cellular viability qHTS for adrenocortical cancer (ACC) cell line NCI-H295R (AID 1963990); conditions: CellTiter-Glo ATP luminescence, 48 h; series mostly up to 46.1 µM; further: nearly all actives have a fitted effect of over 60% in size
# Summary of the method: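 Adrenocortical carcinoma cells, suspended at 300 000 cells/mL in serum-free DMEM plus ITS, rested overnight before pin transfer of compound. After two days' incubation, ATP-dependent luminescence was recorded and curve-fitted.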
compound,measurement,setting,value
COc1cc(/C=C/C(=O)OC[C@H]2O[C@@H](OC3OC=C(C(=O)O)C4C(O)CC(C)(O)C34)[C@H](O)[C@@H](O)[C@@H]2O)cc(OC)c1O (stereo partly specified),Potency,[1],inactive
Cc1cc(O)c(C(C)C)cc1Cl,Potency,[1],inactive
C/C=C1/[C@H](O[C@@H]2O[C@H](CO)[C@@H](O)[C@H](O)[C@H]2O)OC=C(C(=O)OC)[C@H]1CC(=O)OCCc1ccc(OC(=O)C[C@@H]2C(C(=O)OC)=CO[C@@H](O[C@@H]3O[C@H](CO)[C@@H](O)[C@H](O)[C@H]3O)/C2=C/C)cc1,viability (% of control),[1],67.3% [at 9.25 µM]
CC1(C)C[C@H](O)C[C@@]2(C)OC(=O)C=C12,Potency,[1],inactive
O=S(=O)(O)c1ccc(Nc2ncnc3c2ncn3[C@@H]2O[C@H](CO)[C@@H](O)[C@H]2O)cc1,Potency,[1],inactive
C/C(=C/CCC(CO)C1CCC2(C)C3CCC4C(C)(C)C(OC5OC(CO)C(O)C(O)C5O)CC(O)C45CC35CCC12C)COC1OC(CO)C(O)C(O)C1O (stereo unspecified),Potency,[1],inactive
CC(=O)N1CCc2ccc(O)c(OC3OC(COC4OCC(O)(CO)C4O)C(O)C(O)C3O)c2C1Cc1ccc(O)cc1 (stereo unspecified),Potency,[1],inactive
CC(C)=CCC/C(C)=C/CO[C@@H]1O[C@H](CO)[C@@H](O)[C@H](O)[C@H]1O,Potency,[1],inactive
COc1ccc(CC2NCCc3c2[nH]c2ccc(C)cc32)cc1OC (stereo unspecified),Potency,[1],9200 nM (active)
COC1C(O)C(OC2CCC3(C)C(CCC45CCC6C7(COC(=O)C7)OC4(O)C6(C)CCC35)C2)OC(C)C1OC1OC(CO)C(OC2OC(CO)C(O)C(O)C2O)C(O)C1O (stereo unspecified),Potency,[1],3900 nM (active)
COc1cc([C@H]2OC[C@](O)(Cc3ccc(O[C@@H]4O[C@H](CO)[C@@H](O)[C@H](O)[C@H]4O)c(OC)c3)[C@@H]2CO)ccc1O,Potency,[1],inactive
CC1OC(O[C@H]2CC[C@@]3(C)C(CC[C@]4(C)C3CC=C3C5CC(C)(C)CC[C@]5(C(=O)OC5OC(CO)C(OC6OC(COC7OCC(O)C(O)C7O)C(O)C(O)C6O)C(O)C5O)CC[C@]34C)C2(C)C)C(O)C(O)C1OC1OCC(OC2OCC(O)C(O)C2O)C(O)C1O (stereo partly specified),Potency,[1],155 nM (active)
O=C(OC[C@H]1O[C@H](O[C@H]2CO[C@H](CO)[C@@H](O)[C@@H]2O)[C@H](O)[C@@H](O)[C@H]1O)c1ccccc1,Potency,[1],inactive
COC1C(CO)OC(n2cnc3c(=O)[nH]cnc32)C1O (stereo unspecified),Potency,[1],inactive
C[C@H]1C[C@H]2[C@@H]3CCC4=CC(=O)C=C[C@]4(C)[C@@]3(F)[C@@H](O)C[C@]2(C)[C@@]1(O)C(=O)COP(=O)(O)O,Potency,[1],inactive
COc1cc(/C=C/C(=O)OC(C)(C)C(OC2OC(CO)C(O)C(O)C2O)C(=O)OCc2ccc(OC3OC(CO)C(O)C(O)C3O)cc2)ccc1O (stereo unspecified),Potency,[1],inactive
same,Potency,[2],inactive
CC(C)NC[C@H](O)COc1ccc(CCOCC2CC2)cc1,Potency,[1],inactive
same,Potency,[2],inactive
COC1OC(=O)C2=C1C1(C)CCCC(C)(C)C1CC2O (stereo unspecified),Potency,[1],inactive
O=C(N[C@H]1CCN(C(=O)c2cc(C(F)(F)F)cc(C(F)(F)F)c2)[C@H](Cc2ccc(Cl)cc2)C1)c1ccnc2ccccc12,Potency,[1],8930 nM (active)
CC[C@H](Nc1ncnc2nc[nH]c12)c1nc2cccc(F)c2c(=O)n1-c1ccccc1,Potency,[1],332 nM (active)
same,viability (% of control),[1],57.2% [at 9.25 µM]
same,"viability, % of control",[2],61.7% [at 9.25 µM]
same,activity (max response),[3],-2.88%
same,Potency,[4],inactive
COc1c2c(c(C)c3c1C(=O)OC3)O[C@@]1(C)CCC3(C(C)(C)O)OC(=O)CC[C@]3(C)[C@H]1C2 (stereo partly specified),Potency,[1],inactive
same,Potency,[2],inactive
S=c1ssc2c1CCC2,Potency,[1],inactive
CC(C)C[C@H](CC(=O)NO)C(=O)N[C@@H](Cc1ccc2ccccc2c1)C(=O)N[C@@H](C)C(=O)NCCN,Potency,[1],inactive
O=C(OCC1OC(Oc2ccc(O)cc2COC(=O)C2(O)C(O)CCC(=O)C2OC(=O)C2C=CCC2)C(OC(=O)C2C=CCC2)C(O)C1O)C1C=CCC1 (stereo unspecified),Potency,[1],inactive
same,Potency,[2],inactive
Cc1sc2c(c1C)C(c1ccc(Cl)cc1)=N[C@H](CC(=O)NCCCCNC(=O)COc1cccc3c1C(=O)N([C@H]1CCC(=O)NC1=O)C3=O)c1nnc(C)n1-2,Potency,[1],46.1 nM (active)
C[C@@H](c1ccccc1)N(C(N)=NC#N)c1cccc2ncccc12,Potency,[1],inactive
C[C@@H]1CC[C@]2(C(=O)O)CC[C@]3(C)C(=CCC4[C@@]5(C)C[C@@H](O)[C@H](O)[C@@](C)(CO)C5CC[C@]43C)C2[C@H]1C (stereo partly specified),Potency,[1],inactive
COc1cc(C(C)=O)c(OC)c2c1OC(C)(C)C=C2,Potency,[1],inactive
